The record followed here is the supplement of paper PMC11417369.

In all, about 25,000 sequences were measured (“ln(normalized median fluorescence intensity)”: median about 9.7, highest 2% from about 11 on). Only a selection was taken, and the highest values are over-represented in it overall.

The subject of this assay is PfAP2-HC AP2 domain (GST-tagged). As to the kind of experiment: gcPBM binding intensity (ln(normalized median fluorescence intensity)); higher = stronger DNA binding. A digest of the protocol:
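After 1 h on an Agilent 4 × 180k array of primer-extended double-stranded 36-bp intergenic genomic probes and negative controls, bound GST-tagged P. falciparum DNA-binding domains were detected with Alexa488 anti-GST antibody and scanned at 488 nm. The domains had been expressed in E. coli, and binding took place in 1× PBS with 1% milk, 0.2 mg/ml BSA, 0.5% salmon testes DNA and 0.03% Triton X-100. Binding intensity is the highest Masliner-normalised natural-log median intensity across replicate spots of either probe orientation.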
Regarding “GATATATTTTATATATGTACATACAAGGGTAAATAT [XGTACX_site1202]”, the “gcPBM binding intensity (ln)” value was determined as 9.68. Under CTTATAATATTACGGGTGCTATAAATACATTATATT stands 9.72. As for “TATAAACACCCATATAAACACACATACATACATACA [CACACA_site8791]”, the “gcPBM binding intensity (ln)” value is 10.2. Regarding “TAAACACCCATATAAACACACATATAAACACCCATA [CACACA_site5382]”, the “gcPBM binding intensity (ln)” value is 10.3. Under “ATCAACATTATGTTTAGTACTTAGTGAATTGTTAAT [XGTACX_site4913]” stands 9.65; under “ATAAAACAAAAATATAAACACACATACATTGGTTTT [CACACA_site8809]”, 10.1.

In the case of “AAAAAAAAAAAAAAATGTACAAAAATTACTATAAAA [XGTACX_site7683]”, the “gcPBM binding intensity (ln)” value was 9.48. Under “AAGAAATATTTATACACACACACAAACATATAAATA [CACACA_site6981]” stands 11.1. “TAGTATCAATCTTATACATGCATAAAATAATTATAA [TGCATGCA_site1052]”: the “gcPBM binding intensity (ln)” value turned out to be 9.53. Under “ATATAGATCAGACACACACACATGTTTTAAAACTAT [CACACA_site6186]” stands 10.9; under “TACACAAAAATAAACACACACACATATATATATATA [CACACA_site1000]”, 10.2.

Take “CATACATACAAACACACACACATATATATATATATA [CACACA_site43]”: the “gcPBM binding intensity (ln)” value amounted to 10.2. On to “ACATAAATATATGACACACACACATATTATATATAT [CACACA_site3065]”, for which the “gcPBM binding intensity (ln)” value is 11.1. As for “AGCACGCACAGACACACACACATATTTATATTTATA [CACACA_site6291]”, the “gcPBM binding intensity (ln)” value turned out to be 10.3. “TAACATATCTTTAATACACACTTAAAAAAGTACTTA [CACACA_site4532]”: the “gcPBM binding intensity (ln)” value was 9.41. As to “TTGGCATACAGACACACACACACACGCCCACATATA [CACACA_site6425]”, the “gcPBM binding intensity (ln)” value is 10.7. “TCTCATAGTAAACACACACACACACCCACATATATA [CACACA_site5034]”: the “gcPBM binding intensity (ln)” value was determined as 10.6. As to “TCATAAAGAACAAAGTGTACCTATATATTACATACA [XGTACX_site7595]”, the “gcPBM binding intensity (ln)” value stood at 9.59. Under “AATAGAATAATCCTTACACACACACCCACACGAATA [CACACA_site8053]” stands 10.4. For the sequence “TATTTCGTAATTTAATAATATACAAGAAATATATAT [XGTACX_negctrl_site143]”, the “gcPBM binding intensity (ln)” value is 9.4. As to “TATACTCAGAAACACACACACACACCCAAAAAAAAA [CACACA_site4434]”, the “gcPBM binding intensity (ln)” value turned out to be 11.1. As to “AAAATTTATGGAAGGTGTACTGTTAATTATGTATAT [XGTACX_site6446]”, the “gcPBM binding intensity (ln)” value came out at 9.74. Under “AATATTCGTAATTGATGTACTTGTAATTCATACATT [XGTACX_site8314]” stands 9.67; under “TATCATGGGTGTATTTCACACACGGATAATCATTTA [CACACA_site8211]”, 9.83. Under “TATATATATATATATACACACACACCCATATATATA [CACACA_site8812]” stands 10.3.
